# Experimental data published in PubChem BioAssay (Tox21).
# Unmarked numbers belong to inactive results. Records with an inconclusive call do not appear. A call without a number means that no potency is given here. Calls of active or inactive are those of the source. Unless noted, calls follow the shape of the dose curve; as a rule, active = well fitted curve in the direction sought with a large enough effect in the repeat runs; inconclusive = weak or mixed curves; inactive = no such curve, though single readings can be large; an effect the other way counts as inactive or inconclusive.
# Assays:
# [1] = qHTS assay to identify small molecule agonists of the estrogen receptor alpha (ER-alpha) signaling pathway in the presence of an antagonist - cell viability counter screen (AID 1259386);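 also: series mostly up to about 92 µM; cells exposed to compounds for 22 h at 37 °C before the viability read; nearly all actives have a fitted effect of over 30% in size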
# How it was run: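 VM7Luc4E2 cells (endogenous full-length ER-alpha, 4×ERE-luciferase) were held 5 days in phenol red-free medium with 10% charcoal-stripped FBS, plated, then given 10.0nM ICI-182,780 and compounds at 15 concentrations for 22hr at 37C; viability read by CellTiter-Fluor fluorescence.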
# [2] = target: Progesterone receptor (Homo sapiens) (UniProt P06401); assay: qHTS assay to identify small molecule agonists of the progesterone receptor (PR) signaling pathway (AID 1346784; calls by dose curve; also: nearly all actives have a fitted effect of over 30% in size)
# Chain of Progesterone receptor (Homo sapiens) (P06401 whole entry, looked up): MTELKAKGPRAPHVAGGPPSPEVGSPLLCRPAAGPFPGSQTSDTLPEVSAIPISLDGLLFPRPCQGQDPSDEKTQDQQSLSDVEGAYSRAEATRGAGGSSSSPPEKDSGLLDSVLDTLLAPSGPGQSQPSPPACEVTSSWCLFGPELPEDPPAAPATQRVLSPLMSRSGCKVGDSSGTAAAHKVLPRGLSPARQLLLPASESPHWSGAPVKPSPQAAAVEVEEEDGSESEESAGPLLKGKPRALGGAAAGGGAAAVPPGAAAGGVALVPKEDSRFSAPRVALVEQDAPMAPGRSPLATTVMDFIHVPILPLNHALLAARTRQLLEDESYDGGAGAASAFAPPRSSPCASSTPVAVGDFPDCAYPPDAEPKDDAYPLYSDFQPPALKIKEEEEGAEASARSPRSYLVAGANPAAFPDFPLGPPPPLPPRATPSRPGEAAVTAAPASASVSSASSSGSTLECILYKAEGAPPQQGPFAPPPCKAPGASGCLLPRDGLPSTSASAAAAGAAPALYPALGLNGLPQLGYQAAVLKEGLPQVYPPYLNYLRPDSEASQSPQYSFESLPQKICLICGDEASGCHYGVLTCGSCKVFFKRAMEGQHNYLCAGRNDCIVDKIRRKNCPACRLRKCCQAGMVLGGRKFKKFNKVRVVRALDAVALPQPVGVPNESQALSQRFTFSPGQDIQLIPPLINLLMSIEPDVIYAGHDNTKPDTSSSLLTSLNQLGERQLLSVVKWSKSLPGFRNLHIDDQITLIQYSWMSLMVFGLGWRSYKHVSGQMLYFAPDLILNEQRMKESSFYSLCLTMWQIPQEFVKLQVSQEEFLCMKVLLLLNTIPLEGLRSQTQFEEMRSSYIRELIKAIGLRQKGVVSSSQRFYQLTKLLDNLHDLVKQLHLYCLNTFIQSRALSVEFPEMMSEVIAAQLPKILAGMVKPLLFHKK
# How it was run: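 Agonist mode, quantitative HTS format in a HEK 293T line expressing a UAS-controlled beta-lactamase reporter; 16 hr compound exposure at 37C in 2% charcoal-stripped FBS, then LiveBLAzer B/G FRET fluorescence.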
# [3] = target: Progesterone receptor (Homo sapiens) (UniProt P06401); assay: qHTS assay to identify small molecule antagonists of the progesterone receptor (PR) signaling pathway (AID 1346795; active = well fitted inhibition curve with a large enough effect in the signal ratio in the repeat runs, not every such curve was filed as active; the % refers to the signal ratio)
# How it was run: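 HEK293T PR-UAS-bla reporter cells in charcoal-stripped serum (2%) received compound after a 6 hr settling period, followed by R5020 agonist at 1 nM final; 16 hr incubation preceded the FRET substrate step and fluorescence measurement.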
# [4] = qHTS assay to identify small molecule antagonists of the progesterone receptor (PR) signaling pathway - cell viability counter screen (AID 1346798); also: series mostly up to about 92 µM; nearly all actives have a fitted effect of over 50% in size
# How it was run: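 Same-well multiplex: after 16 hr at 37C with compound and R5020 stimulation, HEK293T cells carrying a UAS-bla reporter received LiveBLAzer substrate (2 hr RT), then CellTiter-Glo (30 min RT) for luminescent viability.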
# [5] = qHTS assay to identify small molecule agonists of the progesterone receptor (PR) signaling pathway - cell viability counter screen (AID 1346799; calls by dose curve; also: nearly all actives have a fitted effect of over 45% in size)
# How it was run: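 Counter screen for cytotoxicity: compound-treated PR-UAS-bla HEK293T cells (16 hr, 37C, 5% CO2) were assayed with CellTiter-Glo, luminescence measured after 30 min at room temperature.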
# [6] = qHTS assay to identify small molecule agonists of the TGF-beta/Smad signaling pathway - cell viability counter screen (AID 1346829); also: top concentration of the series differs between compounds; nearly all actives have a fitted effect of over 45% in size
# How it was run: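 After overnight seating at 37 C and 5% CO2, reporter cells got compounds for 5 hr and FRET substrate for 2 hr; cell viability then came from CellTiter-Glo luminescence.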
# [7] = qHTS assay to identify small molecule agonists of the TGF-beta/Smad signaling pathway (AID 1346859; active = well fitted activation curve with a large enough effect in the signal ratio in the repeat runs, not every such curve was filed as active; the % refers to the signal ratio; also: series mostly up to about 77 µM)
# How it was run: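 Smad-responsive beta-lactamase reporter cells (HEK 293T) received compounds from DMSO stocks after overnight attachment, were incubated 5 hr, then treated 2 hr with FRET substrate before dual-emission fluorescence measurement (405 nm excitation).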
# [8] = target: Thyrotropin-releasing hormone receptor (Homo sapiens) (UniProt P34981); assay: qHTS assay to identify small molecule antagonists of the thyrotropin-releasing hormone receptor (TRHR) signaling pathway (AID 1346877; active = well fitted inhibition curve with a large enough effect in the repeat runs, not every such curve was filed as active; also: series mostly up to about 51 µM)
# Chain of Thyrotropin-releasing hormone receptor (Homo sapiens) (P34981 whole entry, looked up): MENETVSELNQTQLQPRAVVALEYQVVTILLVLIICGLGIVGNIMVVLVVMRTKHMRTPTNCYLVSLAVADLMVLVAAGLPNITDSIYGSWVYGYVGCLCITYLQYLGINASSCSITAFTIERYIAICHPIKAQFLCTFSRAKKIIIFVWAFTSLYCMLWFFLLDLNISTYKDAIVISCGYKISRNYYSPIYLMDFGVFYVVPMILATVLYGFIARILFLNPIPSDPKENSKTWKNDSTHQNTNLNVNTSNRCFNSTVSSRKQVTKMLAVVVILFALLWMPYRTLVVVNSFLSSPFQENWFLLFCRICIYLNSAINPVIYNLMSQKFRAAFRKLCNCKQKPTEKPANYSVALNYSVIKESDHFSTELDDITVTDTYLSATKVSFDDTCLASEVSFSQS
# How it was run: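 TRHR-expressing HEK293 cells were seeded, cultured 18 h at 37 °C, then loaded with calcium dye for 2 h. Compounds were pre-incubated 5 min at room temperature before 1 nM TRH (final) was added, and kinetic fluorescence was recorded for 3 min.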
# [9] = Human pregnane X receptor (PXR) small molecule agonists, qHTS cell viability counter screen (AID 1346977); also: nearly all actives have a fitted effect of over 50% in size
# How it was run: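 Measures live-cell protease fluorescence (CellTiter-Fluor) in PXR-Luc HepG2 cells treated 24hr with compounds at 37C. Cells had 5hr to attach before pin transfer of DMSO solutions.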
# [10] = Caspase-3/7 induction in HepG2 cells by small molecules, qHTS assay (AID 1346978); also: nearly all actives have a fitted effect of over 15% in size; also: potency is read from the fitted curve at half-maximal effect
# How it was run: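 Wild-type HepG2 cells, 2,000/well, settled 5 hr at 37 C and 5% CO2, then compound-treated for 17 hr; caspase-3/7 activity read by luminescent Caspase-Glo 3/7 after 30 min at room temperature.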
# [11] = Caspase-3/7 induction in CHO-K1 cells by small molecules, qHTS assay (AID 1346980); also: nearly all actives have a fitted effect of over 15% in size
# How it was run: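 Wild-type CHO-K1 cells exposed to compounds for 17hr at 37 C, 5% CO2. Caspase-3/7 activity then measured by Caspase-Glo 3/7 luminescence after 30min at room temperature.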
# [12] = Caspase-3/7 induction in HepG2 cells by small molecules, qHTS cell viability counter screen (AID 1346981); also: series mostly up to about 92 µM; nearly all actives have a fitted effect of over 30% in size
# How it was run: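 Wild-type HepG2 cells (2,000/well) were allowed to settle for 5 hr at 37 C, 5% CO2, then dosed with compounds in DMSO by pin transfer. After 16 hr at 37 C, CellTiter-Fluor was added and fluorescence read 1 hr later.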
# [13] = target: Nuclear receptor subfamily 1 group I member 2 (Homo sapiens) (UniProt O75469); assay: Human pregnane X receptor (PXR) small molecule agonists, qHTS assay (AID 1346982); also: nearly all actives have a fitted effect of over 35% in size; also: potency is read from the fitted curve at half-maximal effect
# Chain of Nuclear receptor subfamily 1 group I member 2 (Homo sapiens) (O75469 whole entry, looked up): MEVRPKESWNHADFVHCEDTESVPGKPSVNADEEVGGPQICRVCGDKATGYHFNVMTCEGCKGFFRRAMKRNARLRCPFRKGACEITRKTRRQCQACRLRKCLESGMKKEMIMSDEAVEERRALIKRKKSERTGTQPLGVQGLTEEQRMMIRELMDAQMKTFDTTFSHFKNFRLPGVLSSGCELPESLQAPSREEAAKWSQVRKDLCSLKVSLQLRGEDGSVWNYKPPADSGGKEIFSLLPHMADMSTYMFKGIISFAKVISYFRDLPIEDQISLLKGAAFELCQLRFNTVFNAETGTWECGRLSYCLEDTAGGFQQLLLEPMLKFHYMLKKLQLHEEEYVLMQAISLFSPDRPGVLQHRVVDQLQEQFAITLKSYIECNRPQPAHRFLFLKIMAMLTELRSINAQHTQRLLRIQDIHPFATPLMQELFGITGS
# How it was run: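 PXR-Luc HepG2 cells (CYP3A4 promoter-driven luciferase) were seeded in medium with 5% charcoal-stripped FBS, left 5 hr at 37 C, then exposed to compounds in DMSO for 24 hr. Luminescence was read after ONE-Glo addition.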
# [14] = target: Cytochrome P450 2D6 (Homo sapiens) (UniProt P10635); assay: Cytochrome P450 Family 2 Subfamily D Member 6 (CYP2D6) small molecule antagonists: luciferase reporter qHTS assay (AID 1671196); also: nearly all actives have a fitted effect of over 50% in size; also: potency is read from the fitted curve at half-maximal effect
# Chain of Cytochrome P450 2D6 (Homo sapiens) (P10635 whole entry, looked up): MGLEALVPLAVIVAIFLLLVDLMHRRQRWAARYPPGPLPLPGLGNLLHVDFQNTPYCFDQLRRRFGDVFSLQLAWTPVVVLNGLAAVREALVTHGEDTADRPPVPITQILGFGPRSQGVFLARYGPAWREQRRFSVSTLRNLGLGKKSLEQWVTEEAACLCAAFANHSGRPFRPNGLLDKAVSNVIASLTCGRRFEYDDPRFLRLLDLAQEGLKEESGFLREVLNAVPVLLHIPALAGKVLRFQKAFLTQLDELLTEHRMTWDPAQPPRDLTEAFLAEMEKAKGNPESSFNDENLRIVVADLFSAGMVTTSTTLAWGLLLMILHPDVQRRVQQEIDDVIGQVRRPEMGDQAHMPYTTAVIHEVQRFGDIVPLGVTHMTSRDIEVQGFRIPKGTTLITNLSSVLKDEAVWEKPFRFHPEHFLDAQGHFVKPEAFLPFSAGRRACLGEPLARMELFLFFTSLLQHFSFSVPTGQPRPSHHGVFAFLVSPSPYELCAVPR
# How it was run: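 CYP2D6 enzyme–substrate mix was held with compound for 10 min at room temperature, then NADPH regeneration solution was added and the reaction ran 1 h at room temperature. Luciferin product was detected by luminescence after 20 min with detection reagent.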
# [15] = qHTS assay to identify small molecule antagonists of the TGF-beta/Smad signaling pathway - cell viability counter screen (AID 1346824); also: nearly all actives have a fitted effect of over 50% in size
# How it was run: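 SBE-bla HEK 293T cells, incubated overnight, then compound plus 0.25 ng/mL TGF-beta1 (stock added) for 5 hr at 37 C. Viability was read in the same wells by CellTiter-Glo luminescence after 30 min at room temperature.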
# [16] = target: Thyrotropin-releasing hormone receptor (Homo sapiens) (UniProt P34981); assay: qHTS assay to identify small molecule agonists of the thyrotropin-releasing hormone receptor (TRHR) signaling pathway (AID 1346891; calls by dose curve; also: series mostly up to about 58 µM)
# How it was run: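 Agonist-mode calcium mobilisation screen: TRHR-transfected HEK293 cells cultured overnight (18 h), dye-loaded for 2 h at 37 °C, exposed to compounds, and monitored by fluorescence for 3 min.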
# [17] = Caspase-3/7 induction in CHO-K1 cells by small molecules, qHTS cell viability counter screen (AID 1346979); also: nearly all actives have a fitted effect of over 35% in size; also: potency is read from the fitted curve at half-maximal effect
# How it was run: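 In the same wells as the caspase read, viability of compound-treated wild-type CHO-K1 cells was assessed using CellTiter-Fluor, added after 16hr at 37C and measured by fluorescence following 1hr further incubation.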
# [18] = target: Nuclear receptor subfamily 1 group I member 2 (Rattus norvegicus) (UniProt Q9R1A7); assay: Rat pregnane X receptor (rPXR) activation by small molecules, qHTS assay (AID 1346983); settings: rPXR luciferase reporter cells, One-Glo luminescence, 24 h; stronger effect = higher value; also: nearly all actives have a fitted effect of over 20% in size
# Chain of Nuclear receptor subfamily 1 group I member 2 (Rattus norvegicus) (Q9R1A7 whole entry, looked up): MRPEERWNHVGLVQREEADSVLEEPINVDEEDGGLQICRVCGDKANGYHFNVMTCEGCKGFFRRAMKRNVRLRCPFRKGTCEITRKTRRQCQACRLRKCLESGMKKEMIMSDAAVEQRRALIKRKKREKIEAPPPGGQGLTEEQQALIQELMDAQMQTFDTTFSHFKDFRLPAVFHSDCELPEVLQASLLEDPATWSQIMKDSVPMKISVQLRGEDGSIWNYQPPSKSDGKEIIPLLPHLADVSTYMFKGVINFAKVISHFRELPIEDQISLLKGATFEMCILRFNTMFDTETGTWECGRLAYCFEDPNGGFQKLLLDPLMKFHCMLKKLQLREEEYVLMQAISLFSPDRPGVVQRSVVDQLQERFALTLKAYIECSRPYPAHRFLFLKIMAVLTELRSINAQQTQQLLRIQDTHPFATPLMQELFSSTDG
# How it was run: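 Cell-based rPXR activation assay: rPXR cells, 2,000 per well, rested 5hr at 37 C, then exposed to compounds in DMSO for 24 hr at 37 C. Luciferase activity read by One-Glo luminescence after 30 min at room temperature.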
# [19] = target: Nuclear receptor subfamily 1 group I member 2 (Homo sapiens) (UniProt O75469); assay: CYP3A4 induction through human pregnane X receptor (PXR) by small molecules, qHTS assay (AID 1346984); also: nearly all actives have a fitted effect of over 40% in size
# How it was run: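 DPX-2 cells (HepG2 co-transfected with PXR and CYP3A4 promoter-luciferase) treated with compounds 24 h at 37C; luciferin-IPA CYP3A4 substrate 3uM final added for 3 h, then One-Glo; luminescence read. qHTS format.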
# [20] = target: Nuclear receptor subfamily 1 group I member 2 (Homo sapiens) (UniProt O75469); assay: Human pregnane X receptor (PXR) activation by small molecules, qHTS assay (AID 1346985); also: nearly all actives have a fitted effect of over 40% in size
# How it was run: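 DPX-2 cells (HepG2 co-transfected with a PXR response element and a CYP3A4-promoter luciferase construct) were seeded at 2,000 per well, rested 5 hr at 37C, then exposed to DMSO-dissolved compounds for 24 hr. Activation was read as luciferase luminescence.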
SMILES,Potency [1],Potency [2],Potency [3],Potency [4],Potency [5],Potency [6],Potency [7],Potency [8],Potency [9],Potency [10],Potency [11],Potency [12],Potency [13],Potency [14],Potency [15],outcome [16],Potency [17],max activation [18] [%],Potency [19],Potency [20]
O=C(O)c1ccc2cc(C(=O)O)ccc2c1,inactive,inactive,inactive,inactive,inactive,inactive,inactive,inactive,inactive,inactive,inactive,inactive,inactive,inactive,–,–,–,–,–,–
O=C(O)Cc1ccc2c(c1)C(=O)c1ccccc1CO2,inactive,inactive,inactive,inactive,inactive,inactive,–,–,inactive,inactive,inactive,inactive,inactive,inactive,inactive,–,–,–,–,–
CC(C)CCCCCOC(=O)CCS,inactive,inactive,inactive,inactive,inactive,inactive,inactive,inactive,–,inactive,inactive,inactive,inactive,inactive,–,inactive,–,–,–,–
Nc1nc2c(ncn2COCCO)c(=O)[nH]1,inactive,inactive,inactive,inactive,inactive,inactive,inactive,–,inactive,inactive,inactive,inactive,inactive,–,–,–,inactive,-0.779,inactive,inactive
O=C(O)c1cccc(C(F)(F)F)c1,inactive,inactive,inactive,inactive,inactive,inactive,inactive,–,inactive,inactive,inactive,inactive,inactive,–,inactive,–,inactive,–,–,–
CCc1ccc(Br)cc1,inactive,inactive,inactive,inactive,inactive,inactive,inactive,–,inactive,inactive,inactive,inactive,inactive,inactive,inactive,–,inactive,–,–,–
OC1CCCc2ccccc21 (stereo not drawn),inactive,inactive,inactive,inactive,inactive,inactive,inactive,inactive,–,inactive,inactive,inactive,inactive,inactive,inactive,–,inactive,–,–,–
Cc1c(C)c2c(c(C)c1O)CC[C@@](C)(CCC[C@H](C)CCC[C@H](C)CCCC(C)C)O2,inactive,inactive,inactive,inactive,inactive,inactive,inactive,inactive,–,inactive,inactive,inactive,inactive,inactive,inactive,–,inactive,–,–,–
CCCCCCCC/C=C\CCCCCCCCN,inactive,inactive,inactive,inactive,inactive,inactive,inactive,inactive,–,inactive,inactive,inactive,inactive,1.55 µM (active),–,inactive,inactive,–,inactive,inactive
COc1cccc(OC)c1C(=O)O,inactive,inactive,inactive,inactive,inactive,inactive,inactive,inactive,inactive,inactive,–,inactive,inactive,inactive,inactive,–,inactive,–,–,–
Cc1cccc2cccnc12,inactive,inactive,inactive,inactive,inactive,inactive,inactive,inactive,inactive,inactive,inactive,inactive,inactive,inactive,–,inactive,inactive,–,–,–
CC(C)OC(=O)C(O)(CC(=O)O)CC(=O)O,inactive,inactive,inactive,inactive,inactive,inactive,inactive,inactive,inactive,inactive,inactive,inactive,48.6 µM (active),inactive,–,inactive,inactive,–,–,–
O=C(/C=C/c1ccccc1)OC/C=C/c1ccccc1,inactive,inactive,inactive,inactive,inactive,inactive,inactive,inactive,inactive,inactive,inactive,inactive,–,inactive,–,inactive,–,–,–,–
C=CCCC(=O)/C=C/C1C(C)=CCCC1(C)C (stereo not drawn),inactive,inactive,inactive,inactive,inactive,inactive,inactive,inactive,inactive,inactive,inactive,inactive,27.3 µM (active),–,–,inactive,inactive,–,–,–
CC(C)(C)c1ccc(C(O)CCCN2CCC(C(O)(c3ccccc3)c3ccccc3)CC2)cc1 (stereo not drawn),inactive,inactive,inactive,inactive,inactive,–,–,–,–,11.9 µM (active),–,–,inactive,–,inactive,–,11.9 µM (active),–,–,–
COc1cc(C)ccc1O,inactive,inactive,inactive,inactive,inactive,inactive,inactive,inactive,inactive,inactive,inactive,–,inactive,inactive,–,inactive,inactive,–,–,–
Cc1c(C)c2c(c(C)c1OC(=O)c1cccnc1)CC[C@@](C)(CCC[C@H](C)CCC[C@H](C)CCCC(C)C)O2,inactive,inactive,inactive,inactive,inactive,inactive,inactive,–,inactive,inactive,inactive,inactive,inactive,inactive,inactive,–,inactive,0.296,inactive,inactive
CCOC(=O)Cn1cccc1-c1nc(-c2ccc(OC)cc2)c(-c2ccc(OC)cc2)s1,inactive,inactive,inactive,inactive,inactive,inactive,inactive,inactive,–,inactive,inactive,–,–,–,–,inactive,inactive,–,–,–
